Screening results: PubChem BioAssay, National Center for Advancing Translational Sciences (NCATS)
A selection: hits, their analogues and other compounds. The true share with any hit is near 2.8%.
Pol beta inh = qHTS Assay for Inhibitors of DNA Polymerase Beta. Pol beta primer extension/strand displacement, fluorescence kinetic. Potency, µM (series often up to 114 µM), for inactives: top-dose activity change, negative = inhibition, actives largely listed as inhibitors. actives 1.3% (n = 340,000); also: potency is read from the fitted curve at half-maximal effect; % is scaled to controls: 0 for no effect and ±100 for the full control effect
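Pol beta (10 nM) and compounds were preincubated 15 min at room temperature, then 50 nM substrate (final) started primer extension/strand displacement. Reads were taken at 0 and 10 min; concentration-response data were fitted to a four-parameter Hill equation.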
Pol eta inh = qHTS for Inhibitors of Polymerase Eta | DNA polymerase eta (Homo sapiens), Q9Y253 | recombinant Pol eta, fluorescent DNA replication assay | Potency, µM (doses to about 114 µM), without a hit: at the top dose activity change, negative = inhibition, hits mostly inhibitors | actives 1.2% (n = 390,000) | AID 588591, 2011; also: potency is read from the fitted curve at half-maximal effect; % is scaled to controls: 0 for no effect and ±100 for the full control effect
Target sequence (Q9Y253 whole entry, looked up): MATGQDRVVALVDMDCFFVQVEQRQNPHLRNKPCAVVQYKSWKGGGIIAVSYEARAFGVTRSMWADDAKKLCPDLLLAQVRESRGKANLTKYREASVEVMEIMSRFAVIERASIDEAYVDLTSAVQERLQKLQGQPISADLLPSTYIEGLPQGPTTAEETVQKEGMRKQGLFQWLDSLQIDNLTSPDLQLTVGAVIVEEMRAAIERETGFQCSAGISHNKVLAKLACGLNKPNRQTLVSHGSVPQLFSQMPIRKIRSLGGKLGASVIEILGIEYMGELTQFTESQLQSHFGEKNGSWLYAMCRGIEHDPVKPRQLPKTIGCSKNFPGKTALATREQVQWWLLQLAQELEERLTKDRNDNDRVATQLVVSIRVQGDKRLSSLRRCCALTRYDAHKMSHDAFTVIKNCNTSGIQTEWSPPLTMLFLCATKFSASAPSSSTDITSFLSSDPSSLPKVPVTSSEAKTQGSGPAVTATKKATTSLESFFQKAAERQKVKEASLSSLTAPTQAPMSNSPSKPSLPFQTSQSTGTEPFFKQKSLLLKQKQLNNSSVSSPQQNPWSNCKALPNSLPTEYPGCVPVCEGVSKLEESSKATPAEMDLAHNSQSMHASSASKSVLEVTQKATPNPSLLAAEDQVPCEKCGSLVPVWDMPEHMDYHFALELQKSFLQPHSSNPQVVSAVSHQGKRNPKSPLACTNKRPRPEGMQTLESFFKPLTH
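Fluorescent replication assay: 50 nM final substrate added after a 15 min room-temperature compound preincubation with 10 nM enzyme. Signal taken at 0 min and again at 10 min.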
Pol kappa inh = qHTS for Inhibitors of Polymerase Kappa. purified Pol kappa, fluorescent DNA synthesis assay, 10 min. actives 0.53% (n = 400,000). Potency, µM (top dose mostly 107 µM), for the others: top-dose activity, negative = inhibition, usual class: inhibitors; also: potency is read from the fitted curve at half-maximal effect; % is scaled to controls: 0 for no effect and ±100 for the full control effect
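Fluorescent qHTS in 1536-well format: enzyme (10 nM) and compound sat 15 min at room temperature before 50 nM substrate (final) was added. Signal taken at 0 and 10 min; no-enzyme buffer wells were negative controls.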
POLI inh = qHTS for Inhibitors of Polymerase Iota | AID 588590, 2011 | Potency, µM (top dose mostly 115 µM), for the others: top-dose activity, negative = inhibition, most hits filed as inhibitors | actives 1% (n = 390,000) | DNA polymerase iota (Homo sapiens), Q9UNA4 | Pol iota fluorescent replication assay, 10 min; also: potency is read from the fitted curve at half-maximal effect
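Pol iota at 10 nM preincubated 15 min with compounds at room temperature; reaction started with fluorescent substrate, 50 nM final. Fluorescence read kinetically at 0 and 10 min; buffer-only wells as negative control.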
PI5P4K alpha inh = qHTS for Inhibitors of phosphatidylinositol 5-phosphate 4-kinase (PI5P4K) | actives 1.2% (n = 330,000) | PI5P4Kalpha enzyme, ADP-Glo luminescence, 60 min; active compounds read low | Phosphatidylinositol 5-phosphate 4-kinase type-2 alpha (Homo sapiens), P48426 | max response, %; active = max response of -50% or lower; inconclusive = between -30% and -50%; inactive = -30% or higher; also: value at the top dose of about 77 µM; % is scaled to controls: 0 for no effect and ±100 for the full control effect
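Quantitative HTS of the MLSMR library against PI5P4Kalpha with substrate. ATP added last at 5 microM final; room temperature, 60 minutes. Remaining ATP depleted, ADP converted and read as luminescence.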
PI4K2A block = qHTS for small molecular inhibitors of PI4K2A; purified PI4K2A, ADP-Glo luminescence, 1 h; active compounds read low; activity change, negative = inhibition, % at 76.9 µM; actives 0.13% (n = 420,000); AID 1346378, 2018; in the data active = activity change below about -50%; inconclusive = mostly about -30% to -49%;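 also: -100% = wells without enzyme as full effect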
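PI4K2A activity was measured by ADP-Glo luminescence: enzyme (4 ug/mL stock) and phosphatidylinositol (1.2 mM stock) in Tris pH 7.5/MgCl2/EGTA/Triton X-100 buffer were reacted with ATP (300 microM stock) for one hour at ambient temperature.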
* marks the source's active call; other numbers are inactive results; ? = inconclusive; . = no result shown; [ ] = remark or other dose. Unless noted, calls follow the shape of the dose curve; as a rule, active = well fitted inhibition curve with a large enough effect; inconclusive = small, poorly fitted or top-dose-only effect, or another doubt; inactive = no such curve, though single readings can be large or run the other way.

SMILES	Pol beta inh	Pol eta inh	Pol kappa inh	POLI inh	PI5P4K alpha inh	PI4K2A block
Cn1cccc1CC(=O)NN=C/C=C\c1ccco1	.	.	.	.	.	-52*
O=C(O)c1cc(N/N=C/c2ccc(-c3ccc(F)cc3)o2)ccc1Cl	-12%	?	-14%	?	-3	-17
COc1cc(C2c3c(oc4ccccc4c3=O)C(=O)N2c2nccs2)ccc1O (stereo not drawn)	-22%	79µM*	-6%	3%	-7	2
Cc1cc(C)c2c(n1)SCC(=O)N2CC(=O)Nc1cccc(C)c1C	7%	-16%	-6%	29%	.	1
COc1ccccc1N1CCN(S(=O)(=O)c2c(C)sc3ncn(CC(=O)Nc4ccc(C)cc4Br)c(=O)c23)CC1	20%	-15%	-5%	-3%	.	0
Oc1cccc2ccc[n+](CC(O)CBr)c12 (stereo not drawn)	.	.	-19%	38%	.	.
N#C/C(=C\c1c[nH]c2ccccc12)C(=O)NC1CC1	21%	-4%	-11%	-29%	5	-1
O=C1/C(=C\c2ccc(O)c(O)c2)Oc2cc(O)ccc21	.	.	4.7µM*	.	.	.
Cc1ccc(S(=O)(=O)N2CCN(c3nc(N(C)c4cc(Cl)ccc4O)nc4ccccc34)CC2)cc1	.	.	-16%	19%	.	.
CCOc1ccc(NS(=O)(=O)c2ccc3[nH]cc(C(=O)NCc4ccccc4)c(=O)c3c2)cc1	11µM*	?	-34%	89µM*	.	3
COc1cc(OC)c(/C=C/c2c3ccccc3cc[n+]2C)c(OC)c1	.	.	-14%	?	.	.
COc1ccc(S(=O)(=O)N(CC(=O)N2CCC(C)CC2)c2ccc(C)cc2)cc1	6%	-12%	-16%	8%	.	-8
